Compound activity deposited in PubChem BioAssay by National Center for Advancing Translational Sciences (NCATS).
The entries come from a sample that favours hits as a whole.
JMJD2E inh – qHTS Assay for Inhibitors of Human Jumonji Domain Containing 2E (JMJD2E). Lysine-specific demethylase 4E (Homo sapiens), B2RXH2. JMJD2E catalytic domain, FDH-coupled NADH fluorescence (FDH is formaldehyde dehydrogenase). Potency, µM (titrated, usually from 57.1 µM), for the others: at the highest dose activity change, negative = inhibition, hits mostly inhibitors. actives 1.6% (n = 230,000). AID 2147, 2009; active means well fitted inhibition curve with a large enough effect, not every such curve was filed as active; inconclusive means small, poorly fitted or top-dose-only effect, or another doubt; inactive means no such curve, though single readings can be large or run the other way;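 further: 0% = wells with enzyme and -100% = buffer wells without enzyme; nearly all actives have a fitted effect of over 50% in size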
Target sequence (B2RXH2 1-337 limits assumed): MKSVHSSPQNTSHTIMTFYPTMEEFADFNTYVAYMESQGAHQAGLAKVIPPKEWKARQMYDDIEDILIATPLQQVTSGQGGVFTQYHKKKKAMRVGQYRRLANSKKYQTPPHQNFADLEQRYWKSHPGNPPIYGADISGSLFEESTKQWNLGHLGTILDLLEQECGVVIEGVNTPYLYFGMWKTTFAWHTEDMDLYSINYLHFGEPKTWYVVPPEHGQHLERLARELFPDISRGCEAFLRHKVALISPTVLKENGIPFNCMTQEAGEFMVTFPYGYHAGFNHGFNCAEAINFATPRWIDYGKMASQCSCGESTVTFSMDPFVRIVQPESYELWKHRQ
APE1 inh-1 – qHTS Assay for Inhibitors of the Human Apurinic/apyrimidinic Endonuclease 1 (APE1). DNA repair nuclease/redox regulator APEX1 (Homo sapiens), P27695. recombinant APE1, TAMRA/BHQ-2 abasic DNA cleavage fluorescence. Potency, µM (series often up to 65.8 µM), inactives show top-dose activity change, negative = inhibition, hits mostly inhibitors. actives 0.35% (n = 350,000). AID 2517, 2012;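 further: plate controls were vehicle for no effect and reference inhibitor for full effect; nearly all actives have a fitted effect of over 55% in size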
Target sequence (P27695 whole entry, looked up): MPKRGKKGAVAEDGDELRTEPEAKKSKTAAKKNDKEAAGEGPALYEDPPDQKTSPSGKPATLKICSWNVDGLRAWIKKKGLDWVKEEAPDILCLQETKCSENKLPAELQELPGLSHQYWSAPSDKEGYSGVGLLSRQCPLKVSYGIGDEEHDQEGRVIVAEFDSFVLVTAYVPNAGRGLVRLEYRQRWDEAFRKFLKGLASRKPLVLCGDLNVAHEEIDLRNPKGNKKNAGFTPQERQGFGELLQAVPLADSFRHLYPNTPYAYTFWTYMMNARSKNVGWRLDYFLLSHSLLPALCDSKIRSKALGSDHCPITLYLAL
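Endonuclease cleavage of a quenched abasic-site DNA duplex (50 nM) by APE1 (0.75 nM) was tracked by TAMRA dequenching. Compounds were preincubated with enzyme 15 min at room temperature; data normalized to buffer-only and DMSO wells plus NSC13755 control.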
RECQ1 helicase – qHTS Assay for Inhibitors of RecQ-Like Dna Helicase 1 (RECQ1) | actives 0.54% (n = 240,000) | ATP-dependent DNA helicase Q1 (Homo sapiens), P46063 | RECQ1 DNA unwinding, red fluorescence kinetic read | Potency, µM (series often up to 57.3 µM), inactives show top-dose activity, negative = inhibition, usual class: inhibitors;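 further: plate controls were vehicle for no effect and no enzyme for full effect; nearly all actives have a fitted effect of over 30% in size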
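RECQ1T1 50 nM; forked duplex (20 bp + 30-nt ss tails) 200 nM, ATP 2 mM final; pH 8.0, 2 mM MgCl2, 2.5 ug/ml poly(dI-dC); 15 min compound preincubation; discontinuous kinetic read over 2 h at RT.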
TDP1 block – qHTS Assay for Inhibitors of Tyrosyl-DNA Phosphodiesterase (TDP1). Tyrosyl-DNA phosphodiesterase 1 (Homo sapiens), Q9NUW8. recombinant TDP1, AlphaScreen DNA substrate cleavage. Potency, µM (titrated, usually from 130 µM), inactives show top-dose activity change, negative = inhibition, usual class: inhibitors. actives 0.28% (n = 350,000); further: nearly all actives have a fitted effect of over 40% in size
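E. coli-derived human Tdp1, 1 nM final. Cpd preinc 15 min RT; substrate 15 nM final, 5 min RT; AS bead mix 10 ug/ml final, 10 min RT. Signal loss = tyrosine-FITC cleavage. No-enzyme wells = max signal.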
L3MBTL1 inh – qHTS Assay for the Inhibitors of L3MBTL1. Lethal(3)malignant brain tumor-like protein 1 (Homo sapiens), Q9Y468. AlphaScreen L3MBTL1–H3K9me1 peptide binding. Potency, µM (highest dose often 57.1 µM), inactives show top-dose activity, negative = inhibition, usual class: inhibitors. actives 0.66% (n = 230,000). AID 485360, 2010; further: nearly all actives have a fitted effect of over 60% in size
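L3MBTL1 50 nM + b-AHA-H3(1-15)K9me1 75 nM, 30 min RT; compound added, 30 min RT; streptavidin donor/Ni-chelate acceptor beads 10 ug/mL each final, 30 min RT dark; AlphaScreen read.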
BLM inh – qHTS Assay for Inhibitors of Bloom's syndrome helicase (BLM); AID 2528, 2010; Potency, µM (doses to about 56.1 µM), for the others: at the top dose activity change, negative = inhibition, most hits filed as inhibitors; actives 0.2% (n = 350,000); recombinant BLM DNA unwinding, fluorescence dequenching;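 further: plate controls were vehicle for no effect and no enzyme for full effect; nearly all actives have a fitted effect of over 35% in size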
DNA dye displace – Counterscreen for APE1 Inhibitors: Fluorescent Dye Displacement Assay | shares compounds with APE1 inh-1 | DNA fluorescent dye displacement counterscreen, fluorescence | Potency, µM (series often up to 28.5 µM), for inactives: at the top dose activity change, negative = inhibition, most hits filed as inhibitors | actives 7% (n = 480) | AID 2564, 2010;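 further: loss of thiazole orange fluorescence as the dye is displaced from duplex DNA; 0% = ThO with dsDNA and no compound and -100% = ThO without dsDNA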
EndoIV counter – Counterscreen for APE1 Inhibitors: qHTS Assay for Inhibitors of Endonuclease IV. shares compounds with APE1 inh-1. E. coli Endo IV, fluorogenic AP-site DNA cleavage. Potency, µM (series often up to 27.1 µM), without a hit: at the top dose activity change, negative = inhibition, usual class: inhibitors. actives 4% (n = 560). AID 2565, 2010;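 further: plate controls were uninhibited enzyme wells for no effect and no enzyme buffer wells for full effect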
APE1 inh-2 – Confirmation qHTS Assay for Inhibitors of the Human Apurinic/apyrimidinic Endonuclease 1 (APE1) | shares compounds with APE1 inh-1 | purified APE1, fluorogenic abasic-site DNA cleavage | Potency, µM (series often up to 57.1 µM), for the others: at the top dose activity change, negative = inhibition, usual class: inhibitors | actives 44% (n = 750); further: nearly all actives have a fitted effect of over 30% in size
APE1 FP inh – qHTS FP-Based Assay for Inhibitors of the Human Apurinic/apyrimidinic Endonuclease 1 (APE1). shares compounds with APE1 inh-1. AID 2573, 2010. APE1 binding to TAMRA-labelled double-stranded DNA, fluorescence polarization displacement. actives 7% (n = 480). Potency, µM (titrated, usually from 28.5 µM), without a hit: top-dose activity, negative = inhibition, hits mostly inhibitors
Active calls of the source: *; i = inactive; ? = inconclusive; . = not tested or not shown; [ ] = remark or other dose. Unless noted, the call rests on the fitted dose curve; in most records, active means well fitted curve in the direction sought with a large enough effect; inconclusive means small, poorly fitted or top-dose-only effect, or another doubt; inactive means no such curve, though single readings can be large; an effect the other way counts as inactive or inconclusive. Unless noted, on the % scale 0 is the no-effect control and ±100 the full control effect; potency means the concentration at half of the fitted maximal effect.

SMILES	JMJD2E inh	APE1 inh-1	RECQ1 helicase	TDP1 block	L3MBTL1 inh	BLM inh	DNA dye displace	EndoIV counter	APE1 inh-2	APE1 FP inh
CCN(CC)Cc1cc(O)c(CN(CC)CC)cc1O	?	6.3µM*	25µM*	7.9µM*	3.2µM*	-2%	.	.	?	.
COc1cc(/C=C(\C#N)C(=O)c2ccc(O)c(O)c2)cc(I)c1O	10µM*	6µM*	0.89µM*	6%[56.1 µM]	0.32µM*	.	.	-16%[57.1 µM]	?	.
CCOC(=O)c1cnc2c(ccc3ccccc32)c1Nc1ccc(C(C)=O)cc1	.	.	.	.	.	-7%	.	.	.	.
COc1ccc(/C=N/NC(=O)COc2cccc3cccnc23)cc1OC	2%	-2%	-8%	?	.	30%	.	.	?	.
COc1cccc2c(SCC(=O)N/N=C/c3ccc(O)c(O)c3)cc(C)nc12	16µM*	8.9µM*	25µM*	?	-28%	?	-26%	93%	5µM*	-7%
CC(=O)c1ccc(N2CCN(CC(=O)Nc3cc(C)on3)CC2)cc1	-9%	-3%	i	2%	.	0%	.	.	.	.
c1cncc(-c2nc(-c3ccco3)cs2)c1	-29%	25µM*	-15%	-14%	.	-21%	-10%	0%	-10%[24.4 µM]	?
CCn1nc(-c2ccc(C)cc2)nc2c(=O)n(C)c(=O)nc1-2	.	.	.	0%	.	.	.	.	.	.
CCS(=O)(=O)N1CCc2cc(C(=O)N3CCN(c4ccccc4)CC3)ccc21	.	.	.	6%	.	-2%	.	.	.	.
O=C(Nc1ccc(-c2nc3cc(NC(=O)c4ccc(F)cc4)ccc3o2)cc1)c1ccc(F)cc1	.	.	.	3%	.	2%	.	.	.	.
CC(C)NC[C@@H](O)COc1cccc2ccccc12	-4%	12%	2%	15%[56.1 µM]	1%	26%	.	-5%[57.1 µM]	-15%	.
COc1ccc2cc3cc(C(=O)NCc4cccs4)oc3nc2c1	?	1%	-7%	32µM*	.	-23%	.	.	-12%	.
CC1=C(C(=O)OC(C)C)C(c2ccc(N(C)C)cc2)C2=C(CC(C)(C)CC2=O)N1 (stereo not given)	14µM*	20%	i	9%	.	-2%	.	.	.	.
O=C(CCC(=O)N1CC2CCCN2c2ccccc21)NCc1ccccc1F (stereo not given)	.	.	.	8%	.	2%	.	.	.	.
COc1ccc(C2c3c(nc(Cc4ccccc4)[nH]c3=O)Oc3ccc4ccccc4c32)cc1OC (stereo not given)	.	.	.	2%	.	.	.	.	.	.
Nc1ccc(NC(=O)c2ccc(C(=O)Nc3ccc(N)cc3)cc2)cc1	2%	0%	-21%	79µM*	-1%	5%	.	.	?	.
COc1ccc(NC(=S)NC(=O)/C=C/c2ccc(F)cc2)cc1	.	40%	.	.	.	-3%	.	.	.	.
O=C(CSc1nnc(SCc2ccccc2)s1)N/N=C/C=C\c1ccco1	?	18µM*	25µM*	?	13µM*	18µM*	13µM*	-10%	13µM*	?
O=C(Nc1nc2ccccc2n1CCN1CCOCC1)c1ccccc1	.	2%	.	.	-5%	3%	.	.	.	.
Cn1c(=O)c2c(-c3ccccc3Cl)n(-c3cc(Cl)ccc3O)cc2n(C)c1=O	.	.	.	10%	.	-3%	.	.	.	.
CCCOc1ccc(-c2cccc(NS(=O)(=O)c3ccc(CC)cc3)c2)nn1	.	.	.	3%	.	-12%	.	.	.	.
Cc1nc(N=Nc2cc(S(=O)(=O)O)c3cc([N+](=O)[O-])cc(S(=O)(=O)O)c3c2)c(COP(=O)(O)O)c(C=O)c1O	7.9µM*	2.5µM*	?	?	.	72%	.	25µM*	1.1µM*	.
CCc1nc2ccc(C(=O)NCCc3ccco3)cc2nc1CC	.	-5%	.	10%	.	0%	.	.	.	.
CCCCCCC(=O)O	.	8%	-1%	2%	26%	.	.	.	.	.
COCc1cc(O)c(O)c(O)c1-c1c(COC)cc(O)c(O)c1O	.	0.18µM*	1µM*	.	.	-2%	7%[57.1 µM]	144%[57.1 µM]	0.32µM*	6%[57.1 µM]
Cc1cc2nc(-c3ccc(SCc4ccc(C(=O)O)cc4)nc3)[nH]c2cc1C	?	4%	-8%	22µM*	-3%	?	.	.	40µM*	.
O[C@@](CCN1CCCCC1)(c1ccccc1)C1CCCCC1	2%[25.5 µM]	-72%[21 µM]	4%[25.9 µM]	?	.	-2%[21.4 µM]	-3%	17%	2%[24.4 µM]	?
CCOC(=O)N1CCC(N2Cc3cccc(C(=O)NCc4ccc5c(c4)OCO5)c3C2=O)CC1	-6%	?	-10%	50µM*	-21%	-21%	.	.	?	.
Cc1ccc(Cl)cc1NC(=O)Cn1nc2c(cc1=O)CC(C)CC2 (stereo not given)	.	.	.	1%	.	-3%	.	.	.	.
